Results from PubChem BioAssay AID540363 (National Center for Advancing Translational Sciences (NCATS), 2011).
Records with an inconclusive call do not appear. A number with no mark means an inactive call. Calls of active or inactive are those of the source. Calls come from the whole dose curve; as a rule, active = well fitted cell-killing curve with a large enough effect; inconclusive = small, poorly fitted or top-dose-only effect; inactive = flat fitted curve, though single readings scatter.

Experiment: PC3M Cytotoxicity Assay for Compounds that Inhibit the Perinuclear Compartment: Chemistry Optimization Followup
Details: PC3M-GFP viability, ATPLite luminescence, 24 h; series mostly up to 46.1 µM; activity change, negative = cytotoxicity: at the top concentration
Description: The perinucleolar compartment (PNC) is a non-membrane-bound nuclear subdomain that is associated with but structurally distinct from the nucleolus. The PNC is a heritable trait, in which the number of PNCs per cell in daughter cells often mimics that of their mother cells. The PNC is heterogeneous in shape, is stable through interphase, disassembles during mitosis, and reassembles in early G1. The PNC is concentrated with newly synthesized RNA polymerase III (pol III) RNAs (MRP RNA, RNAse P H1 RNA, hY RNAs[hY1, 2, 5], Alu RNA, and SRP [7SL] RNA) and RNA binding proteins (nucleolin, PTB, CUG-BP, KSRP, Raver1, Raver2, and Rod). […] Extensive in vitro studies have shown that the PNC is unique to tumor cells and preferentially forms in tumor cells derived from solid tissues. Examination of cancer cell lines from various origins and malignant capacities has shown that PNC prevalence correlates with the malignancy of tumors and has the potential to be developed as a pan-cancer prognostic marker. […] Although the PNC is associated with a DNA locus and a handful of components have been identified, much remains to be investigated regarding the structure and function of the PNC and its mechanistic link to cancer. We have previously shown that PNC prevalence reduction is a valid strategy to identify compounds that can be used to study the structure and function of the PNC. It is necessary, however, to create a screening platform that is able to test a large number of compounds in an automated fashion. Here we report the development and robustness of an automated whole-cell phenotypic image-based screening assay that is capable of identifying such compounds. We conducted a followup assay to measure the effect of the lead candidates on cell health by measuring ATP levels (ATPLite). The highly metastatic PC3M-GFP reporter cell line was used in this study. NIH Chemical Genomics Center [NCGC] NIH Molecular Libraries Probe Centers Network [MLPCN] MLPCN Grant: MH082371-01A2 Assay Submitter (PI): Sui Huang, Northwestern University, Feinberg School of Medicine, Cell and Molecular Biology, Chicago, Illinois.
1. Cells at a density of 75-90% confluency in T175 flasks were harvested using 7 ml TrypLE Express cell dissociation reagent. After dissociation (5 minutes room temperature incubation) 10 ml of complete media was added to the TrypLE/cell suspension. The liquid was transferred to a 50 ml Conical tube and cells were pelleted at 1000 RPM for 5 min. Supernatant was removed and cells were resuspended to a final density of 150-200 cells/ul in complete media. 2. Cells were plated in 5 ul volume (2000 cells/well) into 1536 well White solid bottom plates and allowed to recover and adhere at 37 C in a humidified 5% CO2 incubator for 4 hours. 3. After 4 hour incubation, compound libraries (23 nl of […] in columns 5-48) were transferred to the plates in duplicate using a 1536 well pintool. Camptothecin positive control (59 uM final) was added to column 2 and 1:3 dilutions of camptothecin was added to column 3. DMSO negative controls were present in columns 1 and 4. 4. After a 24 hour incubation in the 37 C incubator, all wells were treated with 3 ul of ATPLite reagent using a multidrop combi dispenser (ThermoFisher). Bubbles that formed during dispensing were removed by spinning the plates for 1 minutre at 1500 RPM on a table top centrifuge. 5. Luminescencent signal was detected on a Viewlux CCD based imager (PerkinElmer) with a clear filter and a 30 second integration time. The PC3M cell line stably expressing the PTB-GFP was provided by Sui Huang of Northwestern University. The media and cell culture reagents were purchased from Invitrogen (Carlsbad, CA), ATPLite came from PerkinElmer.

| Structure (SMILES) | Potency | activity change, negative = cytotoxicity [%] |
| --- | --- | --- |
| CN(C)CCCn1cnc2c(c(-c3ccccc3)c(-c3ccccc3)n2CCc2ccccc2)c1=N | 22.3 µM (active) |  |
| N=c1c2c(-c3ccccc3)c(-c3ccccc3)n(CCc3ccccc3)c2ncn1CCCO | 15.6 µM (active) |  |
| C[C@H]([C@@H](O)c1ccccc1)n1cnc2c(c(-c3ccccc3)c(-c3ccccc3)n2Cc2ccccc2)c1=N | 15.8 µM (active) |  |
| CN(C(=O)c1cccs1)c1cccnc1 |  | 3.37 |
| CN(C)CCn1cnc2c(c(-c3ccccc3)c(-c3ccccc3)n2Cc2ccccc2)c1=N | 17.7 µM (active) |  |
| COc1ccc(Cn2c(NC=N[C@H](C)[C@@H](O)c3ccccc3)c(C#N)c(-c3ccccc3)c2-c2ccccc2)cc1 | 19.6 µM (active) |  |
| CN(C)CCn1cnc2c(c(-c3ccccc3)c(-c3ccccc3)n2CCc2ccccc2)c1=N | 15.8 µM (active) |  |
| COCCn1cnc2c(c(-c3ccccc3)c(-c3ccccc3)n2Cc2ccc(OC)cc2)c1=N | 17.7 µM (active) |  |
| N=c1c2c(-c3ccccc3)c(-c3ccccc3)n(Cc3ccccc3)c2ncn1CC1CCCO1 (stereo not given) | 19.9 µM (active) |  |
| N=c1c2c(-c3ccccc3)c(-c3ccccc3)n(CCc3ccccc3)c2ncn1C1CCC(O)CC1 (stereo not given) | 17.7 µM (active) |  |
| N=c1c2c(-c3ccccc3)c(-c3ccccc3)n(CCc3ccccc3)c2ncn1[C@H](CO)Cc1ccccc1 | 19.9 µM (active) |  |
| COc1ccc(Cn2c(-c3ccccc3)c(-c3ccccc3)c3c(=N)n(CC4CCCO4)cnc32)cc1 (stereo not given) | 19.9 µM (active) |  |
| CN(C)CCCn1cnc2c(c(-c3ccccc3)c(-c3ccccc3)n2Cc2ccccc2)c1=N | 25 µM (active) |  |
| COC(Cn1cnc2c(c(-c3ccccc3)c(-c3ccccc3)n2CCc2ccccc2)c1=N)OC | 17.7 µM (active) |  |
| N=c1c2c(-c3ccccc3)c(-c3ccccc3)n(CCc3ccccc3)c2ncn1CCCCCO | 17.7 µM (active) |  |
| COc1ccc(Cn2c(-c3ccccc3)c(-c3ccccc3)c3c(=N)n(CCCCCO)cnc32)cc1 | 15.8 µM (active) |  |
| N=c1c2c(-c3ccccc3)c(-c3ccccc3)n(CCc3ccccc3)c2ncn1CC1CCCO1 (stereo not given) | 11.2 µM (active) |  |
| COCCn1cnc2c(c(-c3ccccc3)c(-c3ccccc3)n2CCc2ccccc2)c1=N | 15.8 µM (active) |  |
| CCOC(CCCn1cnc2c(c(-c3ccccc3)c(-c3ccccc3)n2CCc2ccccc2)c1=N)OCC | 22.3 µM (active) |  |
| COc1ccc(Cn2c(-c3ccccc3)c(-c3ccccc3)c3c(=N)n(CCCCO)cnc32)cc1 | 12.5 µM (active) |  |
